Where a name gives a salt, the structure may show the parent alone. ± gives the standard deviation of the averaged measurements.
Tests used:
Experiment in all cases: growth (OD600 after 10 h); higher = more growth (less inhibition)
[1] = test system: E. coli TESEC Alr+ wild-type control; conditions: compound 0.1 mM; raw OD600 reference: median of DMSO wells 0.241, cell-free background 0.041
Method: (§1)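 TESEC Mtb Alr E. coli, or the Alr+ wild-type control, in 384-well plates with Prestwick library compounds at 0.1 mM and 1% DMSO, across arabinose induction levels of 1E3 to 1E7 nM. Growth is read as OD600 after 10 h at 37 °C in triplicate biological replicates.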

[2] = test system: E. coli TESEC Mtb Asd; conditions: compound 0.1 mM
Method: (§2)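 TESEC E. coli strains in which the native enzyme is deleted and replaced by arabinose-inducible Mtb Asd, DapB, CysH or TrpD, each grown in its selective medium. Strains were screened against the Prestwick library at 0.1 mM and 1% DMSO in 384-well format at low and high arabinose induction. Growth is read as OD600 after 10 h in triplicate.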

[3] = test system: E. coli TESEC Mtb DapB; conditions: compound 0.1 mM
Method: as §2

[4] = test system: E. coli TESEC Alr+ wild-type control; conditions: compound 0.1 mM; raw OD600 reference: median of DMSO wells 0.49, cell-free background 0.052
Method: (§3)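 TESEC Mtb Alr E. coli (ΔaraC ΔtolC ΔentC Δalr ΔdadX, arabinose-inducible Mtb Alr) or the Alr+ wild-type control strain, grown in defined M9-fructose medium without D-alanine in 96-well plates with Prestwick library compounds at 0.1 mM and 1% DMSO. Low Alr induction is 0.1 µM arabinose and high induction is 10 mM arabinose.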

[5] = test system: E. coli TESEC Mtb Alr; conditions: compound 0.1 mM
Method: as §3

[6] = test system: E. coli TESEC Mtb Alr; conditions: compound 0.1 mM; remark: listed apart in the source
Method: as §1

[7] = arabinose induction (level): High, raw OD600 reference: median of DMSO wells 0.331, cell-free background 0.041
[8] = arabinose induction (level): Low, raw OD600 reference: median of DMSO wells 0.417, cell-free background 0.041
[9] = arabinose induction (level): High, raw OD600 reference: median of DMSO wells […], cell-free background 0.041
[10] = arabinose induction (level): Low, raw OD600 reference: median of DMSO wells 0.227, cell-free background 0.041
[11] = arabinose 100 nM, raw OD600 reference: median of DMSO wells 0.413, cell-free background 0.052
[12] = arabinose 10000000 nM, raw OD600 reference: median of DMSO wells […], cell-free background 0.052
[13] = arabinose 1000 nM, raw OD600 reference: median of DMSO wells 0.294, cell-free background 0.041
[14] = arabinose 10000 nM, raw OD600 reference: median of DMSO wells 0.264, cell-free background 0.041
[15] = arabinose 100000 nM, raw OD600 reference: median of DMSO wells 0.201, cell-free background 0.041
[16] = arabinose 1000000 nM, raw OD600 reference: median of DMSO wells 0.193, cell-free background 0.041
[17] = arabinose 10000000 nM, raw OD600 reference: median of DMSO wells 0.146, cell-free background 0.041

| SMILES | growth [1] | growth [2, 7] | growth [2, 8] | growth [3, 9] | growth [3, 10] | growth [4] | growth [5, 11] | growth [5, 12] | growth [6, 13] | growth [6, 14] | growth [6, 15] | growth [6, 16] | growth [6, 17] |
| --- | --- | --- | --- | --- | --- | --- | --- | --- | --- | --- | --- | --- | --- |
| CC(=O)[C@H]1CC[C@H]2[C@@H]3CC=C4C[C@@H](O)CC[C@]4(C)[C@H]3CC[C@]12C [Pregnenolone] | 0.166 ± 0.0078 | 0.168 ± 0.026 | 0.343 ± 0.034 | 0.191 ± 0.0035 | 0.184 ± 0.009 | 0.458 ± 0.0056 | 0.398 ± 0.0084 | 0.2327 ± 0.0018 | – | – | – | – | – |
| C[C@H]1O[C@@H](O[C@H]2[C@@H](O)C[C@H](O[C@H]3[C@@H](O)C[C@H](O[C@H]4CC[C@@]5(C)[C@H](CC[C@@H]6[C@@H]5C[C@@H](O)[C@]5(C)[C@@H](C7=CC(=O)OC7)CC[C@]65O)C4)O[C@@H]3C)O[C@@H]2C)C[C@H](O)[C@@H]1O [Digoxin] | 0.232 ± 0.0079 | 0.28 ± 0.057 | 0.413 ± 0.046 | – | – | – | 0.414 ± 0.0055 | 0.329 ± 0.044 | 0.282 ± 0.01 | 0.275 ± 0.0083 | 0.2 ± 0.0092 | 0.176 ± 0.0061 | 0.136 ± 0.0037 |
| CCN(CC)CCNC(=O)c1ccc(N)cc1 [Procainamide hydrochloride] | 0.239 ± 0.0037 | 0.341 ± 0.0095 | 0.42 ± 0.039 | – | – | – | 0.408 ± 0.01 | 0.364 ± 0.0095 | 0.306 ± 0.019 | 0.2558 ± 0.0023 | 0.209 ± 0.043 | 0.192 ± 0.002 | 0.141 ± 0.0042 |
| Cc1c(NC(C)C)c(=O)n(-c2ccccc2)n1C [Isopyrin hydrochloride] | 0.2426 ± 0.0023 | 0.29 ± 0.04 | 0.429 ± 0.036 | 0.218 ± 0.019 | 0.268 ± 0.032 | 0.44 ± 0.036 | 0.393 ± 0.0061 | 0.351 ± 0.016 | – | – | – | – | – |
| CC(C)/N=c1\cc2n(-c3ccc(Cl)cc3)c3ccccc3nc-2cc1Nc1ccc(Cl)cc1 [Clofazimine] | 0.158 ± 0.004 | 0.247 ± 0.053 | 0.337 ± 0.11 | – | – | – | 0.395 ± 0.031 | 0.06873 ± 0.00031 | 0.231 ± 0.016 | 0.154 ± 0.037 | 0.225 ± 0.023 | 0.0638 ± 0.0033 | 0.168 ± 0.013 |
| CCOC(=O)C1=C(C)NC(C)=C(C(=O)OC)C1c1cccc(Cl)c1Cl (centres undefined) [Felodipine] | 0.0763 ± 0.012 | 0.0579 ± 0.0044 | 0.0538 ± 0.002 | – | – | – | 0.3 ± 0.099 | 0.0862 ± 0.0057 | 0.0729 ± 0.024 | 0.0553 ± 0.0007 | 0.0562 ± 0.0017 | 0.0517 ± 0.00035 | 0.0625 ± 0.0023 |
| CCCCC(CC)CNC(=N)NC(=N)NCCCCCCNC(=N)NC(=N)NCC(CC)CCCC (centres undefined) [Alexidine dihydrochloride] | 0.0519 ± 0.0017 | 0.0536 ± 0.00095 | 0.0584 ± 0.0047 | 0.0749 ± 0.029 | 0.071 ± 0.014 | 0.0485 ± 0.0022 | 0.0695 ± 0.012 | 0.0779 ± 0.013 | – | – | – | – | – |
| Oc1c(Cl)cc(Cl)c2cccnc12 [Chloroxine] | 0.044 ± 0.00076 | 0.0595 ± 0.0028 | 0.154 ± 0.05 | 0.0813 ± 0.015 | 0.117 ± 0.069 | 0.0623 ± 0.0012 | 0.0554 ± 0.0075 | 0.0726 ± 0.013 | – | – | – | – | – |
| CC(=O)[C@H]1CC[C@H]2[C@@H]3C[C@H](C)C4=CC(=O)CC[C@]4(C)[C@H]3[C@@H](O)C[C@]12C [Medrysone] | 0.122 ± 0.0039 | 0.217 ± 0.02 | 0.385 ± 0.041 | 0.179 ± 0.018 | 0.18 ± 0.0064 | 0.457 ± 0.067 | 0.399 ± 0.0044 | 0.213 ± 0.018 | – | – | – | – | – |
| O=C(O)c1cc(/N=N/c2ccc(S(=O)(=O)Nc3ccccn3)cc2)ccc1O [Sulfasalazine] | 0.274 ± 0.0048 | 0.314 ± 0.065 | 0.363 ± 0.054 | 0.207 ± 0.018 | 0.231 ± 0.03 | 0.473 ± 0.032 | 0.431 ± 0.0053 | 0.349 ± 0.017 | – | – | – | – | – |
| NS(=O)(=O)c1cc(C2(O)NC(=O)c3ccccc32)ccc1Cl (centres undefined) [Chlorthalidone] | 0.223 ± 0.0025 | 0.393 ± 0.037 | 0.462 ± 0.078 | 0.205 ± 0.016 | 0.208 ± 0.017 | 0.545 ± 0.05 | 0.415 ± 0.01 | 0.3322 ± 0.002 | – | – | – | – | – |
| CC(C(=O)O)c1ccc(C(=O)c2cccs2)cc1 (centres undefined) [Suprofen] | 0.2321 ± 0.0022 | 0.368 ± 0.056 | 0.365 ± 0.054 | 0.213 ± 0.0048 | 0.196 ± 0.029 | 0.605 ± 0.029 | 0.382 ± 0.01 | 0.3826 ± 0.0029 | – | – | – | – | – |
| Cc1cc(N)c2ccccc2[n+]1CCCCCCCCCC[n+]1c(C)cc(N)c2ccccc21 [Dequalinium dichloride] | 0.048 ± 0.0004 | 0.0691 ± 0.0051 | 0.0634 ± 0.006 | 0.0601 ± 0.004 | 0.0586 ± 0.0011 | 0.0513 ± 0.0018 | 0.0979 ± 0.005 | 0.0648 ± 0.0024 | – | – | – | – | – |
| CN1C(C(=O)Nc2ccccn2)=C(O)c2ccccc2S1(=O)=O [Piroxicam] | 0.195 ± 0.0024 | 0.321 ± 0.013 | 0.282 ± 0.042 | – | – | – | 0.362 ± 0.1 | 0.259 ± 0.016 | 0.229 ± 0.0073 | 0.253 ± 0.0061 | 0.18 ± 0.013 | 0.127 ± 0.0038 | 0.155 ± 0.003 |
| CC[C@@H]1C(=O)OC[C@@H]1Cc1cncn1C [Pilocarpine nitrate] | 0.231 ± 0.0064 | 0.222 ± 0.012 | 0.279 ± 0.044 | – | – | – | 0.391 ± 0.0052 | 0.319 ± 0.044 | 0.247 ± 0.037 | 0.244 ± 0.011 | 0.204 ± 0.032 | 0.18 ± 0.0025 | 0.145 ± 0.0063 |
| CN1C(C)(C)CCCC1(C)C [Pempidine tartrate] | 0.245 ± 0.0082 | 0.343 ± 0.023 | 0.434 ± 0.024 | 0.203 ± 0.024 | 0.239 ± 0.043 | 0.572 ± 0.089 | 0.4074 ± 0.0021 | 0.335 ± 0.011 | – | – | – | – | – |
| CS(=O)(=O)c1ccc([C@@H](O)[C@@H](CO)NC(=O)C(Cl)Cl)cc1 [Thiamphenicol] | 0.0517 ± 0.0013 | 0.0715 ± 0.0096 | 0.0618 ± 0.0034 | – | – | – | 0.301 ± 0.012 | 0.086 ± 0.0081 | 0.0511 ± 0.0029 | 0.0394 ± 0.00036 | 0.0517 ± 0.0013 | 0.0395 ± 0.0001 | 0.055 ± 0.0011 |
| O=C(Nc1ccc([N+](=O)[O-])cc1Cl)c1cc(Cl)ccc1O [Niclosamide] | 0.0431 ± 0.00067 | 0.0715 ± 0.017 | 0.225 ± 0.037 | 0.174 ± 0.012 | 0.193 ± 0.043 | 0.053 ± 0.003 | 0.0618 ± 0.0064 | 0.0616 ± 0.00076 | – | – | – | – | – |
| NCCC[C@H](N)CC(=O)N[C@H]1CNC(=O)[C@H]([C@H]2C[C@H](O)NC(N)=N2)NC(=O)/C(=C/NC(N)=O)NC(=O)[C@H](CO)NC(=O)[C@H](CO)NC1=O [Viomycin sulfate] | 0.178 ± 0.011 | 0.281 ± 0.032 | 0.268 ± 0.016 | – | – | – | 0.226 ± 0.14 | 0.0681 ± 0.0071 | 0.251 ± 0.012 | 0.1314 ± 0.0004 | 0.138 ± 0.0014 | 0.112 ± 0.0031 | 0.143 ± 0.0015 |
| CN1CCC(=C2c3ccccc3CCc3sccc32)CC1 [Pizotifen malate] | 0.127 ± 0.006 | 0.148 ± 0.013 | 0.181 ± 0.012 | 0.178 ± 0.0086 | 0.193 ± 0.0037 | 0.146 ± 0.012 | 0.402 ± 0.027 | 0.132 ± 0.054 | – | – | – | – | – |
| CC(=O)OCC(=O)[C@@]12OC(C)(C)O[C@@H]1C[C@H]1[C@@H]3C[C@H](F)C4=CC(=O)C=C[C@]4(C)[C@@]3(F)[C@@H](O)C[C@@]12C [Fluocinonide] | 0.229 ± 0.0095 | 0.434 ± 0.046 | 0.505 ± 0.0079 | 0.222 ± 0.013 | 0.234 ± 0.033 | 0.499 ± 0.058 | 0.432 ± 0.041 | 0.344 ± 0.033 | – | – | – | – | – |
